# The list is not random: actives were taken first. Their share in the collection is about 12%.
# BAZ2B block: qHTS Assay for Inhibitors of BAZ2B. Bromodomain adjacent to zinc finger domain protein 2B (Homo sapiens), Q9UIF8. AlphaScreen BAZ2B-H3K14Ac peptide displacement. Potency, µM (doses to about 114 µM), for the others: top-dose activity change, negative = inhibition, hits mostly inhibitors. actives 4.4% (n = 360,000); note: % is set by controls: 0 for no effect and ±100 for the full control effect; nearly all actives have a fitted effect of over 60% in size
#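 Inhibition is scored as reduced AlphaScreen emission. The BAZ2B/b-H3(5-23)K14Ac complex (50 nM each) in PBS pH 7.4, 0.01% Tween-20 meets compound (up to 110 uM) for 30 min at RT before bead addition.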
# Sfp inh: qHTS Assay for Inhibitors of Bacillus subtilis Sfp phosphopantetheinyl transferase (PPTase); Potency, µM, for the others: largest response in the series, negative = inhibition, hits mostly inhibitors; AID 1490, 2009; 4'-phosphopantetheinyl transferase ffp (Bacillus subtilis), Q9F4F7; actives 3.5% (n = 310,000); Biochemical Sfp PPTase activity, qHTS;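 note: the enzyme is Sfp with the accession as filed and its product quenches rhodamine fluorescence; 0% = enzyme reaction without inhibitor and -100% = no enzyme wells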
#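 Sfp 15 nM + cpd, 15 min RT; start w/ rhodamine-CoA 5 uM, BHQ-2-YbbR 12.5 uM (final); 50 mM Hepes pH 7.6, 10 mM MgCl2, 0.01% NP-40, 0.01% BSA; read 525/598 nm at 0 and 30 min.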
# HP1b binding inh: HTS for Inhibitors of HP1-beta Chromodomain Interactions with Methylated Histone Tails; Chromobox protein homolog 1 (Homo sapiens), P83916; AlphaScreen HP1-beta / biotin-H3K9me3 peptide binding; Potency, µM (top dose mostly 114 µM), for inactives: at the highest dose activity change, negative = inhibition, most hits filed as inhibitors; actives 0.56% (n = 390,000); AID 540317, 2011; note: nearly all actives have a fitted effect of over 70% in size
# Target sequence (P83916 whole entry, looked up): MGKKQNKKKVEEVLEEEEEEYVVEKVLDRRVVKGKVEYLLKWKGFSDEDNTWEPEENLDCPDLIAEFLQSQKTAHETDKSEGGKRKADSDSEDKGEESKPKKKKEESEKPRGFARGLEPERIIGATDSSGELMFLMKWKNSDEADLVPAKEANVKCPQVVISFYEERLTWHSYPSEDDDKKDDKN
#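 HP1-beta protein (50 nM final) preincubated 30 min at room temperature with biotinylated H3(1-18)K9me3 peptide (50 nM) in PBS pH 7.4, 0.01% Tween-20, then compound added for 30 min. AlphaScreen streptavidin donor/nickel chelate acceptor beads (10 ug/mL final), 30 min dark, luminescence read.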
# G9a inh: qHTS Assay for Inhibitors of Histone Lysine Methyltransferase G9a | Histone-lysine N-methyltransferase EHMT2 (Homo sapiens), Q96KQ7 | G9a H3K9 monomethylation, AlphaScreen, 2 h | Potency, µM (top dose mostly 102 µM), without a hit: at the top dose activity, negative = inhibition, actives largely listed as inhibitors | actives 8.8% (n = 350,000) | AID 504332, 2011; note: % is set by controls: 0 for no effect and ±100 for the full control effect; nearly all actives have a fitted effect of over 75% in size
# Target sequence (Q96KQ7 913-1193 limits assumed): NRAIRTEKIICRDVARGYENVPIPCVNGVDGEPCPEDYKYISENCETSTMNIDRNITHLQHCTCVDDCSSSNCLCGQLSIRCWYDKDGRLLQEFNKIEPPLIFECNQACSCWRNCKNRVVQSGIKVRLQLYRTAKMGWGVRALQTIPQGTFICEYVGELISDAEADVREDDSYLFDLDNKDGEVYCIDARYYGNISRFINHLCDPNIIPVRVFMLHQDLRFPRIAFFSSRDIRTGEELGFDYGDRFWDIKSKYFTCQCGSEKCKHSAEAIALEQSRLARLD
#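 Chemiluminescent proximity detection of H3K9 monomethylation, read after 10 min bead incubation in the dark. Reaction: 20 nM G9a, 500 nM biotin-H3K9 peptide, 20 uM SAM cofactor, 2 h, room temperature, following 15 min enzyme-compound preincubation.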
# L3MBTL1 inh: qHTS Assay for the Inhibitors of L3MBTL1; Lethal(3)malignant brain tumor-like protein 1 (Homo sapiens), Q9Y468; AlphaScreen L3MBTL1–H3K9me1 peptide binding; actives 0.66% (n = 230,000); Potency, µM (top dose mostly 57.1 µM), for the others: at the highest dose activity, negative = inhibition, actives largely listed as inhibitors; note: % is set by controls: 0 for no effect and ±100 for the full control effect; nearly all actives have a fitted effect of over 60% in size
#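 First, the protein-peptide complex forms for 30 min at room temperature (L3MBTL1 50 nM, biotinylated H3K9me1 peptide 75 nM). Next, compounds are pin-transferred and incubated 30 min. Finally, AlphaScreen beads are added and read after 30 min.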
# JMJD2A Tudor: qHTS Assay for Inhibitors of JMJD2A-Tudor Domain | AlphaScreen JMJD2A-Tudor / H3K4me3 peptide binding | AID 504339, 2011 | Potency, µM (top dose mostly 114 µM), without a hit: at the highest dose activity change, negative = inhibition, hits mostly inhibitors | actives 4.4% (n = 390,000); note: % is set by controls: 0 for no effect and ±100 for the full control effect; nearly all actives have a fitted effect of over 50% in size
# Numbers without * were called inactive; ? = inconclusive; nt = no result given; [ ] = another dose, or the depositor's remark. Calls come from the whole dose curve; as a rule, active = well fitted curve in the direction sought with a large enough effect; inconclusive = small, poorly fitted or top-dose-only effect, or another doubt; inactive = no such curve, though single readings can be large; an effect the other way counts as inactive or inconclusive. Potency is the fitted concentration of half-maximal effect.
SMILES,BAZ2B block,Sfp inh,HP1b binding inh,G9a inh,L3MBTL1 inh,JMJD2A Tudor
Nc1nc2ncc(C(=O)c3cc(F)ccc3O)cc2s1,-12%,4%,29%,nt,8%,3%
CCSc1nc(C2CC2)cc(-c2cccs2)c1C#N,213%,-10%,162%,131%[59 µM],nt,291%
CNC(=O)C(C)Sc1ccc(S(=O)(=O)N2CCOCC2)cn1 (stereo not given),4%,nt,23%,?,-1%,-18%
Cc1c(NC(=O)CN2CCN(c3ccc([N+](=O)[O-])cc3)CC2)c(=O)n(-c2ccccc2)n1C,-21%,11%,24%[57 µM],1%,nt,-4%
Cc1oc(C(=O)O)cc1COc1cccc2cccnc12,40µM*,-7%,14%,79µM*,28µM*,79µM*
COC(=O)c1ccc(-n2c(C)cc(/C=N/Nc3nc(C)cc(=O)[nH]3)c2C)cc1,?,-18%,36%,28%[12.7 µM],nt,-12%[11.4 µM]
CC[C@H]1C(c2ccccc2)=NN(c2ccccc2)[C@@H]1CO,nt,-3%,nt,77%,nt,nt
CN(C(=O)CSc1nc(-c2ccccc2)cn1N)C(c1ccccc1)c1ccccc1,45µM*,8%,-26%,18µM*,nt,?
Cc1onc(-c2ccccc2)c1-c1n[nH]c(=S)n1-c1ccc(C(=O)O)cc1,?,-4%,29%,?,nt,45µM*
C[C@@H]1[C@H]2CC[C@@H]3[C@@H]4CC=C5C[C@@H](N(C)C)CC[C@]5(C)[C@@H]4CC[C@@]32CN1C,nt,23%,nt,24%[21.5 µM],nt,nt
COc1ccccc1N(CC(=O)Nc1ccc2c(c1)OCO2)S(=O)(=O)c1ccccc1,56µM*,-5%,-4%,28µM*,-4%,?
c1cc(SSc2ccncc2)ccn1,?,35µM*,?,0.56µM*,nt,14µM*
COc1cc(OC)c(OC)cc1CN1CCSCC1,79µM*,-4%,?,?,-4%,3.2µM*
CC(=O)Oc1ccc2cc(-c3nc4c(s3)CCc3ccccc3-4)c(=O)oc2c1,nt,nt,34%[57 µM],nt,nt,-1%[57.1 µM]
CC(C)N1CC(C(=O)Nc2cccc([N+](=O)[O-])c2)CC1=O (stereo not given),-19%,19%,13%,8%[0.501 µM],3%[2.29 µM],-6%
COc1ccc(-c2cc3c(=O)n(CC(=O)Nc4cc(C)ccc4C)ccn3n2)cc1,-12%,nt,29%,9%[12.7 µM],nt,-11%
CCOC(=O)c1cc(-c2ccccc2)sc1NC(=O)CCN1C(=O)c2ccccc2C1=O,5%,15%,11%,13%[59 µM],2%,-11%
COc1cc(C#Cc2c(-c3cncn3C)n(C)c3ccc(-c4ccc(OC)c(OC)c4)cc23)cc(OC)c1,?,nt,-9%,-4%[0.501 µM],?,45µM*
CC(=O)Oc1ccc(C(=O)[C@H]2[C@H]3C(=O)N(c4ccc(C)cc4)C(=O)[C@H]3[C@@H]3C=CC=NN32)cc1,-34%,-22%,-10%,3.5µM*,-7%,?
COc1ccccc1-n1cc(-c2ccccc2)[nH]c1=S,?,-20%,14%,10µM*,nt,?
c1ccc(CCSc2ncnc3nc[nH]c23)cc1,-1%,12%,25%,-2%,2%,-15%
C=CCOc1ccc(C2C(C#N)=C(N)N(N(C)C)C3=C2C(=O)CCC3)cc1 (stereo not given),-10%,17%,26%,20%,nt,-11%
COc1cccc(/C=C2\C(=O)C(=O)c3ccccc32)c1,?,-16%,-8%,50µM*,nt,?
Cc1ccc(CNC(=O)c2ccc3c(=O)n(CC4CCCO4)c(=S)[nH]c3c2)cc1 (stereo not given),3%,0%,25%,2%[59 µM],nt,-10%
c1ccc2c(NCCc3c[nH]c4ccccc34)c3ccccc3nc2c1,35µM*,-6%,-7%,-11%[2.33 µM],nt,50µM*
SMILES,BAZ2B block,Sfp inh,HP1b binding inh,G9a inh,L3MBTL1 inh,JMJD2A Tudor
CCOc1ccc(CN2CCC(Cc3ccccc3)CC2)cc1,?,1%,?,45µM*,0%,25µM*
CCc1cc[n+](C2=C([O-])c3ccccc3C(=O)/C2=N\S(=O)(=O)c2cccs2)cc1,?,11%,?,?,?,79µM*
CCCCOc1ccc(C(=O)NCC(=O)N(C)CC(=O)Nc2ccc(N3CCOCC3)cc2)cc1,-2%,nt,-11%,25µM*,3%,-31%
CC(=O)c1ccc(OCCCN2CCCCC2)cc1,50µM*,-14%,?,3.5µM*,nt,2.2µM*
CC(C)c1ccc(NC(=O)C(c2ccc3c(c2)OCO3)N2CCCCC2)cc1 (stereo not given),2%,13%,35%,?,nt,-14%
O=C(O)c1ccc2c(=O)[nH]c(CCl)nc2c1,-39%,10%,84%,56µM*,-1%,?
O=C(NC1CC(=O)N(c2cccc(F)c2)C1)c1ccc(Br)o1 (stereo not given),-4%,nt,15%,11%[59 µM],nt,-6%
CO[C@H]1COC(=O)[C@H](C)NC(=O)[C@@H](C)COC(=O)C/C=C\[C@@H]1C,nt,12%,nt,nt,nt,nt
COCCn1c(=O)c(-c2cc(F)cc(F)c2)nc2cnc(Nc3cccc(OC)c3)nc21,nt,-6%,nt,-2%[12.7 µM],nt,nt
Cc1cc(-c2n[nH]c(=S)n2/N=C/C(Cl)=C/c2ccccc2)n[nH]1,?,50µM*,-18%,1.6µM*,-13%,56µM*
CN(C)c1ccc(C=c2c3cc([N+](=O)[O-])ccc3n3c2cc(-c2ccccc2)[n+]3C)cc1,nt,nt,11µM*,nt,nt,11µM*
O=C(Nc1nc(-c2ccc(F)c(F)c2)cs1)C1=COCCO1,14%,nt,29%,-4%[12.7 µM],6%,-15%
C=CCOC[C@@H]1CN2[C@H](c3ccc(Br)cc3)[C@@H](C)CC[C@H]2C(=O)O1,nt,13%,nt,nt,nt,nt
Cc1nnc(N/N=C/c2c(Cl)cccc2Cl)n1N,50µM*,?,55%,0%,-15%,-8%
O=C(Nc1ccc(Br)cc1F)c1ccc2c(c1)OCCO2,-2%,13%,5%,50µM*,nt,-11%

# High-throughput results from PubChem BioAssay.
